Laboratory results as given in PMC5540273 (PLoS ONE, 2017).

tested on: BLK; settings: concentration: 1 μM, replicates: in singlicate; n = 1
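Note: KINOMEscan kinase panel screen.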

Row | Structure (SMILES) | %Inh [%]
1 | CN1CCC(n2cnc(-c3ccc(F)cc3)c2-c2ccnc(NC3CCNCC3)n2)CC1 [SB-229482] | 10
2 | COc1ccc(NC(=O)c2ccc(-c3cc(-c4nnc(C)o4)ccc3C)cc2)cc1 [GW595885] | 34
3 | Cl.c1ccc(Cn2ccc3cc(Nc4ncnc5ccccc45)ccc32)cc1 [GW275568] | 0
4 | Nc1nccc2scc(-c3ccc4c(c3)CCN4C(=O)Cc3cc(F)ccc3F)c12 [GSK2587663] | 54
5 | C[C@@H]1CCN(C(=O)CO)C[C@@H]1N(C)c1ncnc2[nH]ccc12 | 2
6 | FC(F)(F)c1cc(Nc2nccc(-c3c(-c4ccc(Cl)cc4)nn4ncccc34)n2)ccc1Cl [GW829351] | 0
7 | O=C(Nc1ccccc1)Nc1ccc(Oc2ccc3nccn3n2)cc1 | 13
8 | Clc1ccc(-c2cc(-c3c[nH]nc3-c3ccccn3)ccn2)cc1 [GW681251] | 35
9 | CCCc1ccc(S(=O)(=O)NC2CCN(c3ccnc(Nc4ccc(OC)cc4)n3)C2)cc1 (centres unmarked) [GSK1379737] | 30
10 | O=C(Nc1n[nH]c2nc(-c3ccco3)c(Br)cc12)c1ccc(CN2CCCC2)cc1.O=C(O)[C@H](O)[C@@H](O)C(=O)O [SB-742352] | 0
11 | CCC(CC)(CC)n1cnc2c(N)ncnc21 [SKF-97620] | 0
12 | Clc1cc(Nc2ncnc3cc[nH]c23)ccc1OCc1ccccn1 | 0
13 | CCn1c(-c2ccncc2)nc2cnccc21 [SB-735216] | 0
14 | Cl.Cl.c1ccc(-c2cc3ccncc3cc2OC2CCNCC2)cc1 [GSK1122999] | 41
15 | COc1ccc(-c2nc3n(c2-c2ccncc2)CCC3)cc1 [SKF-104493] | 0
16 | O=c1cc(N2CCOCC2)nc2n(Cc3cccc(Cl)c3)ccn12 [GSK2296823] | 9
17 | COc1ccc(Nc2nccc(N3CCC(NC(=O)c4cccc(NC(C)=O)c4)C3)n2)cc1 (centres unmarked) [GSK1379732] | 40
18 | Cc1ccc(O)cc1Nc1cc(C(F)(F)F)nc2ccc(-c3ccncc3)cc12 [GW630823] | 12
19 | O=C(NCCCN1CCCC1=O)c1cnc(NCc2cc(Cl)ccc2Cl)nc1NC1CCNCC1 | 0
20 | COc1cc2ncnc(Nc3ccc(OCc4ccccc4Br)c(Cl)c3)c2cc1OC.Cl [GI261590] | 49
21 | Cc1cccc(-c2nc(Nc3ccc4[nH]nnc4c3)c3ccccc3n2)n1 [GW867587] | 3
22 | CC(=O)Nc1n[nH]c2ncc(-c3ccccc3)cc12 [SB-548492] | 28
23 | COC(=O)c1c(-c2ccccc2)c2cc(Cl)ccc2c(=O)n1Cc1ccc(S(C)(=O)=O)cc1 | 0
